Consider 18 molecules from PubChem BioAssay (NCATS).

Test [1] is described as follows: High-throughput drug toxicity screening in the BPDCN cell line Cal-1 (AID 1224825; call rule not given here). As to conditions: Cal-1 BPDCN cell viability, qHTS; at 45.8 µM (top of the series) unless noted. In short, it runs like this:
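CellTiter-Glo luminescence after 48 h compound exposure; percent activity scaled with DMSO as 100% and bortezomib (9.2 uM final) as 0%. Cal-1 cells seeded at 500/well in RPMI, 10% FBS, no phenol red.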

Test [2] in a line: qHTS assay for measurement of the activity of small molecule inhibitors on Zika virus induced Caspase-3 activity in human iPSC derived neural progenitor cells (hNPCs) (AID 1224857). Further: nearly all actives have a fitted effect of over 65% in size. Further: potency means the concentration at half of the fitted maximal effect. The essentials: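 Human iPSC-derived neural progenitor cells pretreated 1 hr with compounds, then infected with Zika virus (2 FFU/cell) for 6 hours at 37 C. Caspase-3/7 measured by Caspase-Glo luminescence; % inhibition calculated from induction scaled to uninfected (0%) and infected (100%) wells.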

The nature of test [3]: qHTS Screen of the MIPE 4.0 Collection Against Ewings Sarcoma (TC71) (AID 1259253). Further: nearly all actives have a fitted effect of over 40% in size. Further: potency means the concentration at half of the fitted maximal effect. In short, it runs like this: (§1)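 Log-phase cells in RPMI with 5% FBS attached for 4 h, then received compounds as a titration for 48 h at 37C, 5% CO2. Viability was read by CellTiter-Glo luminescence and normalized to DMSO and no-cell wells.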
Test [4] can be described thus: qHTS Screen of the MIPE 4.0 Collection Against Ewings Sarcoma (EW8) (AID 1259255). Further: nearly all actives have a fitted effect of over 35% in size. Further: potency means the concentration at half of the fitted maximal effect.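 On viability: 100% = DMSO-treated cells and 0% = medium-only wells without cells.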 In short, it runs like this:
as §1
Background: In qHTS, concentration-response curves come from the screen itself.

A short description of test [5]: qHTS Screen of the MIPE 4.0 Collection Against Ewings Sarcoma (TC32) (AID 1259256). Further: nearly all actives have a fitted effect of over 45% in size. Further: potency means the concentration at half of the fitted maximal effect. In short, it runs like this:
as §1

The nature of test [6]: qHTS assay to identify small molecule inhibitors of chordoma cells - UCH-1 (AID 1259355). Further: nearly all actives have a fitted effect of over 55% in size. Further: potency means the concentration at half of the fitted maximal effect. On activity, negative = inhibition: on the % scale 0 is the no-effect control and ±100 the full control effect. In short, it runs like this:
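Screening used approved and investigational drugs in 15-point titration against 800 seeded cells per well. A fixed combination of auranofin with camptothecin, doxorubicin, rubitecan and topotecan followed compound addition, and growth was scored by CellTiter-Glo after 48hr.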

A short description of test [7]: qHTS assay to identify small molecule inhibitors of chordoma cells - UCH-2 (AID 1259356). Further: on the % scale 0 is the no-effect control and ±100 the full control effect.
The nature of test [8]: P-glycoprotein substrates identified in KB-8-5-11 adenocarcinoma cell line, qHTS therapeutic library screen (AID 1346987). Further: nearly all actives have a fitted effect of over 65% in size. Further: potency means the concentration at half of the fitted maximal effect. In short, it runs like this:
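Luminescence from CellTiter-Glo, read 5 min after addition, quantified survival of KB-8-5-11 (P-gp-overexpressing) cells exposed to compounds for 72 h. AC50 was derived from concentration-response curves.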

A short description of test [9]: NS1 protein of Zika virus - qHTS assay to identify small molecule inhibitors in human HEK 293 cells (AID 1347053). Further: nearly all actives have a fitted effect of over 55% in size. Further: potency means the concentration at half of the fitted maximal effect. In short, it runs like this: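 Compound-treated (1 h pre-infection) HEK 293 cells infected with ZIKV MR766, MOI = 0.5; after 24 h at 37 C, NS1 read by TR-FRET; data normalized to uninfected and infected controls.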
Test [10] in a line: qHTS Screen of the MIPE 4.0 Collection Against Ewings Sarcoma (RDES) (AID 1259252). Further: nearly all actives have a fitted effect of over 35% in size. Further: potency means the concentration at half of the fitted maximal effect. In short, it runs like this:
as §1

The nature of test [11]: Identifying Small Molecule Inhibitors of Pancreatic Cancer Stem Cells (SN12C, Adherent) (AID 1259358).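 Further: cell survival measured after 48 h of compound exposure.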 Further: potency means the concentration at half of the fitted maximal effect. The essentials: (§2)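 Spheroids grown 14 days in stem cell media on hydrogel-coated nonadherent plates; 2D lines seeded directly. Compounds added after 4 h attachment, 48 h at 37C, 5% CO2; CellTiter-Glo luminescence normalized to DMSO (no inhibition) and no-cell wells (full inhibition).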

A short description of test [12]: Identifying Small Molecule Inhibitors of Pancreatic Cancer Stem Cells (Panc1, Spheroid) (AID 1259359).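 Further: potency means the concentration at half of the fitted maximal effect; compound exposure lasted 48 h before reading.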 As to conditions: Panc1 spheroid cancer stem cell viability. In short, it runs like this:
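Spheroids grown 14 days in stem cell media on nonadherent hydrogel before screening; cells attached 4 h, then compound exposure 48 h at 37C, 5% CO2. CellTiter-Glo luminescence normalized to DMSO (no inhibition) and no-cell wells (full inhibition).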

The nature of test [13]: Identifying Small Molecule Inhibitors of Pancreatic Cancer Stem Cells (SN12C, Spheroid) (AID 1259360). Further: potency means the concentration at half of the fitted maximal effect.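 On viability (% of control): 100% = DMSO-treated cells and 0% = wells without cells.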 To be noted: Potency: SN12C spheroid viability. In short, it runs like this: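 Viability is scored by CellTiter-Glo luminescence 48 h after dosing, expressed as percent activity against vehicle and no-cell references. Spheroid formats rely on cells cultured 14 days in stem cell media beforehand.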

The nature of test [14]: Identifying Small Molecule Inhibitors of Pancreatic Cancer Stem Cells (A278, Adherent) (AID 1259361). Further: nearly all actives have a fitted effect of over 35% in size.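 On viability (% of control): 100% = DMSO-treated cells and 0% = cell-free media-only wells.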 The essentials:
as §2

Test [15] can be described thus: Identifying Small Molecule Inhibitors of Pancreatic Cancer Stem Cells (Panc1, Adherent) (AID 1259362). Further: potency means the concentration at half of the fitted maximal effect. As to conditions: Potency: viability. The essentials: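 Endpoint: ATP-based luminescence, 48 h drug exposure. Bortezomib at 9.2 uM final as full-kill control; DMSO vehicle as negative control; activity normalized between vehicle and cell-free wells.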
Test [16] can be described thus: qHTS assay for measurement of the activity of small molecule inhibitors on Zika virus induced Caspase-3 activity in human astrocytoma cells (AID 1224859).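 Further: plate controls were ZIKV-infected untreated cells for no effect and uninfected cells for full effect.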 The essentials:
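SNB-19 astrocytoma cells, 250/well, pretreated 1 h with compounds, then Zika virus at 2 FFU/cell for 6 h at 37 C; Caspase-Glo 3/7 luminescence after 30 min; percent inhibition normalised to uninfected and infected controls.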

Test [17] can be described thus: P-glycoprotein substrates identified in KB-3-1 adenocarcinoma cell line, qHTS therapeutic library screen (AID 1346986). Further: nearly all actives have a fitted effect of over 60% in size. In short, it runs like this:
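In 1536-well format, 500 cells/well received pinned compound titrations and were incubated 72 h, 5% CO2. Viability was read by CellTiter-Glo; cytotoxic if AC50 < 10 uM and efficacy >50%.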

The target in test [18] is Atrial natriuretic peptide receptor 1 (Homo sapiens) (UniProt P16066). Description: Natriuretic polypeptide receptor (hNpr1) antagonism - Pilot screen (AID 1347049; calls by dose curve;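 further: agonist-evoked cGMP luminescence read 20 min after hNppA addition; on the % scale 0 is the no-effect control and ±100 the full control effect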). In short, it runs like this:
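cGMP-sensor HEK293/hNpr1 cells, 1500/well, plated overnight at 37C. 2% GloSensor reagent, 2 h RT. Compound (23 nL pin transfer) 30 min RT, baseline luminescence pre-read. 0.1 nM hNppA, 20 min RT, post-read.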

In test [19] the target is Tyrosine-protein phosphatase non-receptor type substrate 1 (Homo sapiens) + Leukocyte surface antigen CD47 (Homo sapiens) (UniProt P78324+Q08722). Nature of the test: CD47-SIRPalpha protein protein interaction - LANCE assay qHTS validation (AID 1347057; active means well fitted curve in the direction sought with a large enough effect in the signal ratio, with a control signal flat, not every such curve was filed as active; the % refers to the signal ratio; further: 0% is about no effect). In short, it runs like this: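 Inhibition of soluble CD47/SIRPalpha ectodomain association by titrated compounds, measured as 665/615 nm time-resolved FRET ratio after sequential 30 min room-temperature incubations.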
Tyrosine-protein phosphatase non-receptor type substrate 1 (Homo sapiens) + Leukocyte surface antigen CD47 (Homo sapiens), sequence (P78324 whole entry, looked up, the tested form may be a part): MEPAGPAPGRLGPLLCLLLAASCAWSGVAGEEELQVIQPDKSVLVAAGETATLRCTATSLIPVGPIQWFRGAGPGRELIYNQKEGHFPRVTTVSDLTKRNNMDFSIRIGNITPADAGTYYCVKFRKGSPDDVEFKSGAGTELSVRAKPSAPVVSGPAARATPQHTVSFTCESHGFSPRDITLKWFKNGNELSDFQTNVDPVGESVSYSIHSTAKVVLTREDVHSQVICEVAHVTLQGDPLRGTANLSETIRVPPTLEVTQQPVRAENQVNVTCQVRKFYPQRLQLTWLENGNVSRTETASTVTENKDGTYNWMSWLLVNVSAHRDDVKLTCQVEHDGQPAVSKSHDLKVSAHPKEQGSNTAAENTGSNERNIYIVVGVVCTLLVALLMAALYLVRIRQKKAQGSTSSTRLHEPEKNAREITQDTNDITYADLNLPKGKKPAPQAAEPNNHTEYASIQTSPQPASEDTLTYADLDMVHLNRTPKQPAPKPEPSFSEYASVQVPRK
Tyrosine-protein phosphatase non-receptor type substrate 1 (Homo sapiens) + Leukocyte surface antigen CD47 (Homo sapiens), sequence (Q08722 whole entry, looked up, the tested form may be a part): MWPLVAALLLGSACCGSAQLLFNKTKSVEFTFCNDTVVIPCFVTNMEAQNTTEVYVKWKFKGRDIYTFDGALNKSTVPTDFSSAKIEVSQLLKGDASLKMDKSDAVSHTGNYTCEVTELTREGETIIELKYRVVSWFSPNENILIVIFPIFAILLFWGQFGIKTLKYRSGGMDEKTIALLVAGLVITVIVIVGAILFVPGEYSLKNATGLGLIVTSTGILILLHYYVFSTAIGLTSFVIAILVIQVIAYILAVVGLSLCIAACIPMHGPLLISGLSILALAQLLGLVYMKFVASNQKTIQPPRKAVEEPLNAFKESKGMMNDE
On the technique in general: In TR-FRET formats the signal depends on donor and acceptor labels being close together.

Several values for one entry are separate records, joined by “and”; a condition that tells them apart may be missing. Equal entries are not always repeated. Inconclusive results are not listed. Some structures have more than one record in an assay (separate samples or runs), and their calls can disagree. Activity calls are given as the source filed them. Unless noted, the call rests on the fitted dose curve; in most records, active means well fitted curve in the direction sought with a large enough effect; inconclusive means small, poorly fitted or top-dose-only effect, or another doubt; inactive means no such curve, though single readings can be large; an effect the other way counts as inactive or inconclusive.

Atrial natriuretic peptide receptor 1 (Homo sapiens), sequence (P16066 whole entry, looked up): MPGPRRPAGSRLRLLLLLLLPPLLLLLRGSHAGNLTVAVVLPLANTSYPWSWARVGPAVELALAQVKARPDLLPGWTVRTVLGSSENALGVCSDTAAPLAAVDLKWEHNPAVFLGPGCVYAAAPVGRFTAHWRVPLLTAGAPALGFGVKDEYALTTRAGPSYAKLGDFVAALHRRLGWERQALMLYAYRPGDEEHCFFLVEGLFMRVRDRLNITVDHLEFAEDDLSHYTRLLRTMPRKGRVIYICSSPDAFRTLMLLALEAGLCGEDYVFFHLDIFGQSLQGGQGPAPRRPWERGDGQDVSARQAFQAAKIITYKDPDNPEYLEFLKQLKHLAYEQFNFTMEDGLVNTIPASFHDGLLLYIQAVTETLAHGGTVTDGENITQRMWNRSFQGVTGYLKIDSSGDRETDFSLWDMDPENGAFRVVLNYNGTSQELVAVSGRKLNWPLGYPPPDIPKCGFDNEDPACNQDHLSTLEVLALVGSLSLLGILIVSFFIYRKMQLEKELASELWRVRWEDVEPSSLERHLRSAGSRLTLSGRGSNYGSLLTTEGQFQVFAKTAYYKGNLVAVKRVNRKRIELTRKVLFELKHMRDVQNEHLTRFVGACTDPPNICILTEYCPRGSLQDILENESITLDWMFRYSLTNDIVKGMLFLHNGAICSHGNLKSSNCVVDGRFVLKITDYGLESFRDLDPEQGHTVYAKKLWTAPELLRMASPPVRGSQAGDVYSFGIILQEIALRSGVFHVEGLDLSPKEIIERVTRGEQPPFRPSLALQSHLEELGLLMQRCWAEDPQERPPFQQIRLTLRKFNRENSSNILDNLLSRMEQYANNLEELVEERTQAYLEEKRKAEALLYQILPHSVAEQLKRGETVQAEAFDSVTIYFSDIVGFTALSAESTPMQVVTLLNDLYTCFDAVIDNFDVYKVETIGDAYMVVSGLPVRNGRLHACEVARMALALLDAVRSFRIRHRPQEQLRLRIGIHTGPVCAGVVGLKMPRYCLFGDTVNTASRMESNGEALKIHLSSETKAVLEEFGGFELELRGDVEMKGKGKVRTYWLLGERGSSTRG

Turning to `Cc1nc2n(c(=O)c1CCN1CCC(c3noc4cc(F)ccc34)CC1)CCCC2`, the viability (% of control) in [1] is 103%. The Potency entry in test [2], in [3], in [4], in test [5], in [6] and in [7] was “inactive” in each case. In test [9], the Potency result is “inactive”. The Potency entry in [8] was “inactive and 8.2 µM (active)”.

Consider `COCCCN1CCC(NC(=O)c2cc(Cl)c(N)c3c2OCC3)CC1`, for which the viability (% of control) in test [1] is 76.6%. The Potency entry in [2] and in [9] was “inactive” in each case.

With `CC1=C(C)C(=O)C(C(CCCCCC(=O)O)c2ccccc2)=C(C)C1=O` (configuration not stated), the viability (% of control) in [1] came to 115%. Further, the Potency result in [2], in [10], in test [3], in test [4], in [5] and in test [6] was “inactive” each time. For the same molecule, the Potency entry in test [7] and in test [9] was “inactive” throughout.

In the case of `CCC[C@@H]1C[C@@H](C(=O)N[C@@H]([C@H]2O[C@H](SC)[C@H](O)[C@@H](O)[C@H]2O)[C@@H](C)O)N(C)C1`, the viability (% of control) in test [1] stood at 114%. In addition, the Potency result in [2], in test [10], in test [4], in test [5], in test [7] and in test [9] was “inactive” throughout.

As for `CC(C)C[C@H](NC(=O)[C@H](Cc1ccccc1)NC(=O)c1cnccn1)B(O)O`, the viability (% of control) in [1] stood at 3.36%. Moreover, in test [2], the Potency result is “inactive”. For the same molecule, the Potency in [10] is 0.0332 µM (active); in [3], 0.0418 µM (active); in test [4] it was 0.0166 µM (active); in [5], 0.0372 µM (active); in test [6], 12.6 nM (active) and 6.3 nM (active); in [11], 0.0166 µM (active). For the same molecule, the Potency in test [12] is 0.0017 µM (active); in test [13] it was 0.0105 µM (active); in test [15], 0.0148 µM (active); in test [9], 0.0332 µM (active). The IC50 (viability decrease) in test [14] was 0.0037 µM (active).

As for `Clc1ccc(C(Cn2ccnc2)OCc2ccsc2Cl)c(Cl)c1` (configuration not stated), the viability (% of control) in test [1] amounted to 32.2%. For the same molecule, the Potency result in test [2], in test [6] and in [7] was “inactive” each time.

`O=C(NOCC1CC1)c1ccc(F)c(F)c1Nc1ccc(I)cc1Cl`: the viability (% of control) in test [1] amounted to 7.67%. In [2], the Potency result was “inactive”. Also, the Potency was 20.9 µM (active) in test [10], 20.9 µM (active) in [3], 16.6 µM (active) in test [5] and 18.4 µM (active) in test [8].

In the case of `COc1cc(C(C)=O)ccc1OCCCN1CCC(c2noc3cc(F)ccc23)CC1`, the viability (% of control) in test [1] came out at 52.5%. Also, the Potency entry in test [2], in test [16], in [17] and in [9] was “inactive” in each case.

Regarding `CCCS(=O)c1ccc2nc(NC(=O)OC)[nH]c2c1` (configuration not stated), the viability (% of control) in test [1] worked out at 13.7%. For the same molecule, the Potency in [2] was 10 µM (active) and 16.6 µM (active); in test [10] it was 20.9 µM (active); in [4], 20.9 µM (active); in test [5] it was 23.5 µM (active). Moreover, the Potency entry in test [9] is “inactive”.

As to `O=P(O)(O)C(O)(Cn1ccnc1)P(=O)(O)O`, in [1], the viability (% of control) is 108% [at 23.2 µM]. Also, the Potency entry in test [2], in test [10], in test [4], in test [5], in test [6] and in [7] was “inactive” in each case. In addition, the Potency result in test [8] is “inactive”.

As to `CCCCc1ccc2nc(NC(=O)OC)[nH]c2c1`, the viability (% of control) in test [1] was 13.4%. Besides, the Potency result in [2], in [5] and in [7] was “inactive” each time. Moreover, the Potency in [10] was 0.0105 µM (active); in [4], 0.0093 µM (active); in test [8], 11.8 nM (active) and 111 nM (active).

Take `COc1cc2c(N3CCN(C(=O)Nc4ccc(OC(C)C)cc4)CC3)ncnc2cc1OCCCN1CCCCC1`: in test [1], the viability (% of control) stood at 11.3%. Besides, the Potency result in [2], in [11], in test [13], in test [8] and in test [9] was “inactive” throughout. Also, the Potency is 26.4 µM (active) in test [10], 23.5 µM (active) in test [4] and 18.7 µM (active) in test [5].

As to `Cc1cccc(C)c1OCC(=O)N[C@@H](Cc1ccccc1)[C@@H](O)C[C@H](Cc1ccccc1)NC(=O)[C@H](C(C)C)N1CCCNC1=O`, the viability (% of control) in test [1] was determined as 91.4%. Further, the Potency entry in test [2], in test [16], in [6], in [7] and in test [9] was “inactive” each time.

As for `Clc1ccc(C(Cn2ccnc2)OCc2c(Cl)cccc2Cl)c(Cl)c1` (configuration not stated), the viability (% of control) in test [1] was 63.4%. The Potency result in [2], in test [16], in test [6] and in [7] was “inactive” in each case.

In the case of `COc1cc2nc(N3CCN(C(=O)C4CCCO4)CC3)nc(N)c2cc1OC` (configuration not stated), the viability (% of control) in test [1] came out at 88.2%. Also, the Potency entry in test [2] is “inactive and 13.2 µM (active)”. The Potency result in test [10], in test [4], in [5], in test [7], in [8] and in test [18] was “inactive” throughout. The Potency result in test [9] was “inactive”. In test [6], the activity, negative = inhibition was -3.3% [at 1.88 µM] (inactive).

Take `CCc1nc(N)nc(N)c1-c1ccc(Cl)cc1`: the Potency result in test [2], in test [16], in [6] and in test [7] was “inactive” each time. The Potency in test [3] is 1.32 µM (active); in test [5], 2.64 µM (active).

Take `C[C@@H](N)C1CCC(C(=O)Nc2ccncc2)CC1` (some centres not stated): the Potency entry in test [2], in test [16], in test [3], in test [4], in test [5] and in [11] was “inactive” throughout. For the same molecule, the Potency entry in [13] is “inactive”. In test [10], the Potency is 18.7 µM (active). Also, the IC50 (viability decrease) entry in test [14] was “inactive”. Besides, in [19], the outcome was inactive.

Consider `N=C(N=C(N)N)N1CCOCC1`, for which the Potency entry in test [2], in test [6], in test [7] and in [8] was “inactive” in each case.
